In all, about 310,000 compounds went through this assay and about 14,000 (4.5%) showed an effect of 50% or more. The effect is printed as a negative number. The sample holds strong results, similar compounds and a random draw of the others, so the mix is not that of the screen.
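Further: peak tail current of the secondary pulse compared with the same well before compound.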

The target in this assay is human ether-à-go-go-related gene (hERG) potassium channel (human, UniProt Q12809). Briefly: primary screen, population patch clamp on CHO cells stably expressing hERG; higher = less effect of the substance.
Sequence of human ether-à-go-go-related gene (hERG) potassium channel (Q12809 whole entry, looked up): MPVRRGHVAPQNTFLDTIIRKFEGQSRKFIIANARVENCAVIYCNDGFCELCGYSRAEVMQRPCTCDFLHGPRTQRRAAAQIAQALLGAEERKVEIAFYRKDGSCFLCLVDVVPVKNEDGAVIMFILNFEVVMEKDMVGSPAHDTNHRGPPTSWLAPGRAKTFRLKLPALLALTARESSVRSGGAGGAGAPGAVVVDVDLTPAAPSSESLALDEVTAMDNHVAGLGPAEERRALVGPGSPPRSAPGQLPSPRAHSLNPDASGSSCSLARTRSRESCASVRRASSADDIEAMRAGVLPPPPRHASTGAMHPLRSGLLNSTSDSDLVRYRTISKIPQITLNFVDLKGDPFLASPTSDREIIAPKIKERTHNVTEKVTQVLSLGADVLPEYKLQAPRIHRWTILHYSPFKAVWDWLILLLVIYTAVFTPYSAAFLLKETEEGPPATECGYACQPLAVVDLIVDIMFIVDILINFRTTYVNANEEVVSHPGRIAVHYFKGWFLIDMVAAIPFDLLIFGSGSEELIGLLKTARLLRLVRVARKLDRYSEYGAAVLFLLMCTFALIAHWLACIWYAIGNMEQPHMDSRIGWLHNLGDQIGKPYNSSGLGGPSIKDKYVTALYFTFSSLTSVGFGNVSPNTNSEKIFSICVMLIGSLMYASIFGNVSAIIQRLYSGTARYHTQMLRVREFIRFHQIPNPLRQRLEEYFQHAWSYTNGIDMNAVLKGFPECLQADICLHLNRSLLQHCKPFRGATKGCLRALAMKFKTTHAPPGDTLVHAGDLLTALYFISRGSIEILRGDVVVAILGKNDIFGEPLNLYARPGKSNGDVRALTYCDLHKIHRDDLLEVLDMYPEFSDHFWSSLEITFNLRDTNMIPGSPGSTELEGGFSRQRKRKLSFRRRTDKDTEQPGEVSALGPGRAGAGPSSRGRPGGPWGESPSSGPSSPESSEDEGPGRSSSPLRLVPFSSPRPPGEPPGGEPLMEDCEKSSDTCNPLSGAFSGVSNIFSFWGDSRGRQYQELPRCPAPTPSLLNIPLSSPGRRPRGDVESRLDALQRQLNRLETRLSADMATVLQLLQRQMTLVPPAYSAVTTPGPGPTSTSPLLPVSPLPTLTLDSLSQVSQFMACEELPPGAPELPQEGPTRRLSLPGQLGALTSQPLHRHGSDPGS
With `O=C(N/C=C\c1ccccc1)NCc1ccc(Cl)cc1`, the “hERG current change (%, negative = inhibition) at 10uM” value is recorded as 1.95%. With `CC(C)(C)C(=O)Nc1ccc(C(=O)Nc2cc(NC(=O)c3ccc(NC(=O)C(C)(C)C)cc3)cc(C(=O)O)c2)cc1` the figure was 6.62%; with `CS(=O)CSc1nc2c(cc1C#N)CCCC2` (stereo not drawn), -25%. Consider `O=C(CSc1nc2ccccc2c(=O)n1Cc1ccc(Cl)cc1)NCc1cccs1`, for which the “hERG current change (%, negative = inhibition) at 10uM” value is given as -52.5%. With `Cc1c(C(=O)NC2CCN(Cc3ccccc3)C2)oc2ccc(Br)cc12` (stereo not drawn) the figure was -61.8%.

Take `Cn1c(SCC(=O)c2ccccc2)nnc1-c1ccco1`: the “hERG current change (%, negative = inhibition) at 10uM” value was -39.5%.

Consider `Cc1ccc(C#CC[N+]2(C)CCCCC2)cc1.[Br-]`, for which the “hERG current change (%, negative = inhibition) at 10uM” value is reported as 14%. As for `NC(=O)COn1c(SCC(N)=O)nc2ccccc2c1=O`, the figure is 19.3%; as for `CC(C)c1ccccc1OCC(=O)N1CCCCCCC1`, 13%.

Turning to `O=C(O)C1CCN(C(=O)Cc2ccccc2)CC1`, the “hERG current change (%, negative = inhibition) at 10uM” value is given as 6.27%. With `CC1CCCN(c2ncnc3c2cnn3-c2ccccc2)C1` (stereo not drawn), the “hERG current change (%, negative = inhibition) at 10uM” value is reported as -1.2%. As for `O=C(NCc1ccccc1)c1ccc[n+]([O-])c1`, the figure is 30.8%. As for `Fc1ccccc1CN1CCN(c2ncccn2)CC1`, the figure is 5.66%; as for `Cc1ccc(C(=O)OCC(=O)Nc2ncc(Cl)cc2Cl)cc1NC(=O)c1ccco1`, -48.7%; as for `Cc1cc(C(=O)NNC(=O)/C=C/c2ccc(F)cc2)c(C)o1`, 1.41%. As for `COc1nc(OC)nc(N2CCC(NC(=O)C(Cc3ccc(C(C)C)cc3)NC(C)=O)CC2)n1` (stereo not drawn), the figure is 5.87%; as for `Cc1ccccc1NC(=O)C1CCCN(S(=O)(=O)c2ccc3c(c2)C(C)(C)C(=O)N3C)C1` (stereo not drawn), 6.82%; as for `COC(=O)C(CSCc1ccccc1)NC(=O)CSc1nc(C)cc(=O)[nH]1` (stereo not drawn), 18.4%. Take `COC(=O)c1[nH]c2ccccc2c1NC(=O)CN1CCN(Cc2ccc3c(c2)OCO3)CC1`: the “hERG current change (%, negative = inhibition) at 10uM” value is reported as -73.7%. With `COc1ccccc1-n1c(O)c(C=NCCN2CCNCC2)c(=O)[nH]c1=O` the figure was 14.4%; with `CCOc1ccc(S(=O)(=O)N(C)c2ccc(OCC(=O)N3c4ccc(C)cc4C4CN(C)CCC43)cc2)cc1` (stereo not drawn), -38.5%. With `Fc1ccc(N2CCN(Cc3nnc(-c4ccccc4)o3)CC2)cc1` the figure was -11.9%; with `CCCCNc1c(-c2ccc(-c3ccc(C(C)=O)cc3)c(OC)c2)nc2cnccn12.O=C(O)C(F)(F)F`, -52.3%.

As to `COc1ccc(CN(C)CC(=O)Nc2cccc3ccccc23)cc1F`, the “hERG current change (%, negative = inhibition) at 10uM” value was -13.4%. With `CN(Cc1ccc(Br)cc1)C(=O)CCN1C(=O)c2cccc([N+](=O)[O-])c2C1=O` the figure was 21.8%; with `COc1ccccc1CNS(=O)(=O)c1cc2c3c(c1)CCN3C(=O)CC2`, -4.02%; with `O=C(c1cc(COc2ccc3ncccc3c2)on1)N1CCC[C@H]1CO`, 4.88%. With `COc1ccc(C)cc1NC(=O)C(Sc1nnc(Nc2cc(C)ccc2OC)s1)c1ccccc1` (stereo not drawn) the figure was 0.631%; with `CN(C)C(N)=NCCC[C@H](N)C(=O)O.Cl`, 9.67%. As for `CCOc1ccc(S(=O)(=O)N(CC(=O)NCc2cccnc2)c2ccc(F)cc2)cc1`, the figure is -72.5%; as for `CCOC(=O)CSc1nc(=O)n2ccccc2n1`, 13.2%.

`CC(C)CCCN1CCN=C1Nc1ccccc1`: the “hERG current change (%, negative = inhibition) at 10uM” value was -3.11%. With `O=C(NCCCN1CCCCCC1)c1ccc(N2CCCC2=O)cc1` the figure was 16.4%; with `CCOC(=O)N1CCC(N2C(=O)c3ccccc3C2Nc2ccccc2C)CC1` (stereo not drawn), -46.5%; with `Cc1ccc(C(=O)NCc2ccccc2CN2CCCC2)cc1S(=O)(=O)N1CCOCC1`, -61.4%. On to `CCOC(=O)C1CCCN(C(=O)/C=C/c2ccc(OC)cc2)C1` (stereo not drawn), for which the “hERG current change (%, negative = inhibition) at 10uM” value turned out to be -23.6%. With `CC(CCc1ccc(O)cc1)NC(c1ccccc1)c1ccc(Cl)cc1` (stereo not drawn) the figure was -14.3%; with `CN1CCN(c2ccc(S(=O)(=O)N3CCCCC3)cc2NC(=O)/C=C/c2ccc(Cl)c([N+](=O)[O-])c2)CC1`, -17.4%. `CCOC(=O)C1CCN(C(=O)COc2cc(C)c(Br)cc2C)CC1`: the “hERG current change (%, negative = inhibition) at 10uM” value is on record as -54.7%.

Take `COC(=O)C1=C(C(=O)OC)[N+]2=C3N(C(=O)NC2(C)C)[C@H](CO)C[C@@]32c3ccccc3N(Cc3ccccc3)[C@@H]12`: the “hERG current change (%, negative = inhibition) at 10uM” value is -11.2%. With `CC(C(=O)N=c1sc2ccccc2n1C)N1C(=O)C2CC=CCC2C1=O` (stereo not drawn), the “hERG current change (%, negative = inhibition) at 10uM” value was -40.2%. As for `CCN(CC)P(=O)(c1ccccc1)c1c(C)nc2ccccn12` (stereo not drawn), the figure is -3.24%.

(Values after article PMC4336329 (PLoS ONE, 2015).)
